Compound activity from PubChem.
ClpP mod = qHTS Assay for Activators of ClpP; AID 651965, 2013; 1.9% of 340,000 active; Potency, µM (series often up to 57.5 µM), inactives show at the highest dose activity change, negative = active; purified B. subtilis ClpP, FRET peptide cleavage, 20 min; ATP-dependent Clp protease proteolytic subunit (Bacillus subtilis (strain 168)), P80244; active = well fitted falling curve with a large enough effect; inconclusive = small, poorly fitted or top-dose-only effect; inactive = no such curve, though single readings can be large or run the other way; also: potency is read from the fitted curve at half-maximal effect; the source files actives as falling curves though it sought activators and does not explain the sign; nearly all actives have a fitted effect of over 65% in size
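Purified B. subtilis ClpP, 10 microg/mL final in Tris/HCl pH8 with KCl, BSA, glycerol and Tween-20, cleaved an Abz/nitrotyrosine-quenched decapeptide. Fluorescence (ex 320, em 430) was read at 0 and 20 min at room temperature. Delta was normalized to 5.8 microM ADEP and DMSO/no-enzyme controls.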
DT40 TDP1 no CPT = qHTS for Inhibitors of human tyrosyl-DNA phosphodiesterase 1 (TDP1): qHTS in cells in absence of CPT; DT40 Tdp1-/- hTDP1 cells, no CPT, ATP luminescence, 48 h; Potency, µM (series often up to 46.2 µM), inactives show at the highest dose activity change, negative = growth inhibition, actives largely listed as inhibitors; 15% of 420,000 active; also: potency is read from the fitted curve at half-maximal effect; % is scaled to controls: 0 for no effect and ±100 for the full control effect; nearly all actives have a fitted effect of over 55% in size
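Cells were dispensed at 400 per well, compounds added by pin tool, plates incubated ≥48 hr at 37 °C, then CellTiter-Glo added for 30 min at room temperature before luminescence reading. Line: DT40 Tdp1-/- complemented with hTDP1; camptothecin omitted.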
D3 ag = agonists of human D3 dopamine receptor. P35462. D3R DiscoveRx beta-arrestin cells, luminescence, 90 min. max activation, %. 0.58% of 410,000 active; in the data active = max activation above about 30%; also: 0% is about no effect
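Cells at 1500/well, incubated overnight, then treated with pinned compounds (dopamine as control) for 90 min at 37 degrees C. DiscoveRx reagent added for 30 - 60 minutes at room temperature; luminescence read.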
IL-1B inflam inh = inhibitors of inflammasome signaling (IL-1 beta secretion); THP-1 LPS/ATP IL-1B secretion, AlphaLISA, 16 h; active compounds read low; 4.7% of 360,000 active; activity change, % at 57.5 µM; in the data active = activity change below about -50%; inconclusive = mostly about -30% to -49%; also: % is scaled to controls: 0 for no effect and ±100 for the full control effect
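THP-1 cells pretreated 1 hr with compounds (up to 57.5 uM final), then stimulated with LPS (250 ng/mL final) plus ATP (1.25 mM final); secreted IL-1B measured by AlphaLISA after 16 hr, decreased signal indicating inhibition.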
TDP1 cell CPT = DT40-hTDP1 cell growth loss with CPT | Potency, µM (titrated, usually from 46.2 µM), for the others: at the highest dose activity change, negative = growth inhibition, actives largely listed as inhibitors | AID 686979 | chicken DT40 Tdp1-/-;hTDP1 cells + 20 nM CPT, ATP luminescence, 48 h | 12% of 420,000 active; also: potency is read from the fitted curve at half-maximal effect; % is scaled to controls: 0 for no effect and ±100 for the full control effect; nearly all actives have a fitted effect of over 55% in size
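Cell growth measured by CellTiter-Glo luminescence after a minimum 48 h, 37 C compound exposure with 20 nM CPT in Tdp1-knockout DT40 cells stably expressing hTDP1, seeded 400/well; qHTS titration format.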
D3 antag = blocks the human D3 dopamine receptor. D3R cells, DiscoveRx beta-arrestin luminescence, antagonist mode; active compounds read low. max response, negative = inhibition, %. 2.5% of 360,000 active. AID 652054; in the data active = max response below about -50%; inconclusive = no clear call, values can overlap the other calls; also: % is scaled to controls: 0 for no effect and ±100 for the full control effect
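Cells expressing the human receptor were seeded at 1500 cells/well, incubated overnight at 37 degrees C in 5% CO2, then exposed to library compounds with dopamine controls for 90 minutes at 37 degrees C before luminescent detection.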
* hit, by the source's call; i = inactive; ? = inconclusive; . = no result shown; [ ] = another dose, or the depositor's remark. Hits are enriched below; roughly 21% of the tested compounds scored in any of these assays. Unless noted, calls follow the shape of the dose curve; as a rule, active = well fitted inhibition curve with a large enough effect; inconclusive = small, poorly fitted or top-dose-only effect; inactive = flat fitted curve, though single readings scatter.

SMILES | ClpP mod | DT40 TDP1 no CPT | D3 ag | IL-1B inflam inh | TDP1 cell CPT | D3 antag
Cc1nn(Cc2ccc(Cl)cc2)c(C)c1NC(=O)CCCn1nc(C)c([N+](=O)[O-])c1C | -1% | ? | -5 | -12 | -18% | -10
Cc1nn2c(-c3ccco3)nnc2c2ccccc12 | 0% | 21µM* | -4 | -9 | ? | 26
O=C(Nc1ccc2c(c1)OCCO2)C(c1ccncc1)n1c(=O)c(-c2ccco2)nc2ccccc21 (centres undefined) | -16% | ? | 9 | -14 | 10µM* | 3
O=C1/C(=C/c2ccccc2)SC(=S)N1C1CCS(=O)(=O)C1 (centres undefined) | 0% | ? | -14 | 18 | 23µM* | 0
CCc1ccc(S(=O)(=O)c2cn(C)c3cc(N4CCCCC4C)c(F)cc3c2=O)cc1 (centres undefined) | 179% | 15µM* | 4 | . | ? | .
Cc1nn(Cc2ccccc2)c(C)c1NC(=O)CCCn1nc([N+](=O)[O-])c(Cl)c1C | -3% | -25% | -4 | -19 | -25% | 16
CN1C(=O)/C(=C/c2ccc3c(c2)OCO3)N=C1c1ccccc1 | 1% | -22% | -2 | 15 | ? | -5
COc1cc(C(O)c2nc(-c3cccs3)cs2)ccc1F (centres undefined) | 0% | ? | 1 | 3 | ? | 9
Cc1ccc(C(=O)Nc2ccc(C(=O)O)cc2)cc1S(=O)(=O)NCc1ccccc1 | . | 7% | 13 | 34 | 12% | 1
Cc1ccc(-n2nnnc2C2CCN(S(=O)(=O)c3ccc(OC(F)(F)F)cc3)CC2)cc1 | 1% | -13% | 6 | . | -4% | .
Cn1cc(CN2CCCC(CO)(Cc3ccccc3)C2)cn1 (centres undefined) | . | 0% | -4 | 32 | -13% | 3
O=C(CSc1nnc(-c2cccs2)n1-c1ccccc1)N1CCOCC1 | -17% | -17% | 0 | -10 | -4% | -23
COc1ccc(OCc2nc3c4c(-c5ccc(OC)cc5)c(-c5ccc(OC)cc5)oc4ncn3n2)cc1 | -30% | 3% | -6 | . | -8% | .
O=C(c1ccc2oc(CCc3ccccc3)nc2c1)N1CCC(O)CC1 | 1% | 14% | -7 | 19 | 4% | 23
NC(=NC(=O)c1ccc(Cl)cc1)N1N=CCC1c1ccccc1 (centres undefined) | . | ? | 1 | -27 | 2% | 3
O=C(CCS(=O)(=O)c1ccccc1)N(CCCN1CCOCC1)c1nc2ccc(F)cc2s1 | -1% | 3.7µM* | -14 | -82* | 2.6µM* | -16
N=c1c2c(ncn1CCCO)Oc1cc(O)ccc1C2c1ccccc1 (centres undefined) | -1% | -1% | 5 | 7 | -13% | 36
CCn1c(SCC(=O)Nc2ccc(C)c(C)c2)nnc1-c1nonc1NC(C)=O | -14% | -25% | 4 | . | ? | .
Cc1cccc(C(=O)N2CCC(=O)N(C(COCc3ccc(Cl)cc3)Cc3ccccc3)CC2)c1 (centres undefined) | 1% | 21µM* | 12 | -28 | 21µM* | 4
Cc1nnc(NC(=O)c2cc(S(=O)(=O)N3CCCCC3)ccc2Cl)s1 | -1% | -13% | -6 | i | -9% | -8
Clc1ccc(-c2ccnc3nc(N4CCOCC4)nn23)c(Cl)c1 | . | -3% | 1 | 12 | 1% | 13
CCN(Cc1ccccc1)C(c1ccccn1)c1nnnn1C1CCCCC1 (centres undefined) | -4% | ? | -2 | -11 | ? | -9
Cc1[nH]c(=O)[nH]c(=O)c1N1CCOCC1 | -1% | 15% | 7 | 67 | 9% | 8
Cc1cc(Oc2ccc(=O)[nH]n2)nc(Cl)n1 | 0% | 8% | 2 | -1 | -15% | 27
CC(=O)Nc1ccc(S(=O)(=O)NCCOc2ccc(Cl)cc2C)cc1 | . | 13µM* | -10 | -17 | 23µM* | -28
SMILES | ClpP mod | DT40 TDP1 no CPT | D3 ag | IL-1B inflam inh | TDP1 cell CPT | D3 antag
CSc1nc(-c2ccccc2)nc(N2CCN(C)CC2)c1C(C)=O | 2% | ? | -23 | 0 | -5% | -55*
c1ccc(C2=NNC(=NC3CC3)SC2)cc1 | -2% | 18µM* | -8 | -13 | ? | -22
O=C(Nc1nnc2n1CCS2)c1ccc(Br)o1 | -1% | -1% | -5 | 0 | -8% | -22
COc1ccc(C2C(C#N)=C(N)N(c3cccnc3)C3=C2C(=O)CC(C)(C)C3)cc1OC (centres undefined) | 2% | ? | 5 | 7 | 23µM* | -5
CC1(C)CC(=O)c2cc(OCC(=O)NCc3cccnc3)ccc2O1 | 25µM* | -24% | -2 | 27 | -10% | 15
COc1ccc2nc(NC(=O)c3nc(S(=O)(=O)Cc4ccc(C)cc4)ncc3Cl)sc2c1 | 2% | 2.3µM* | -21 | . | 1.6µM* | .
O=C(COc1ccc(Cl)cc1)Nc1nnc(-c2ccco2)o1 | . | 10% | 4 | 22 | 10% | 10
CC(=O)c1cccc(NC(=S)NCCC2=CCCCC2)c1 | 0% | 15µM* | -8 | -16 | 16µM* | -21
CCN1CCCC1CNC(=O)c1c(O)c2c([nH]c1=O)CCCC2 (centres undefined) | ? | -12% | -3 | 21 | 3% | -11
Cc1ccc(CNc2nc(NC(C)C)nc3ccsc23)c(C)c1 | -21% | ? | -16 | -14 | 23µM* | 3
O=C(CCCc1ccncc1)c1ccccc1 | 1% | -20% | -9 | 17 | -28% | ?
CCOC(=O)c1nn(-c2ccc(Cl)cc2)c(C)cc1=O | 0% | 2% | 22 | -13 | -16% | -6
Cc1ccc(-c2cc(C(=O)N(C)CC(=O)Nc3ccccc3Br)c3ccccc3n2)o1 | 25µM* | ? | 12 | ? | 16µM* | 28
CCCCCCc1cc2cc(C(=O)Nc3ccc(OC)cc3)c(=O)oc2cc1O | 0% | 5.8µM* | 6 | 15 | 7.3µM* | 9
Cc1cccc(N=C2C(=O)Nc3c(Cl)cccc32)c1 | 151% | 29µM* | -19 | 19 | ? | -30
